Source: PubChem
Gal4-VP16 FLuc – VP16 counterscreen qHTS for inhibitors of ROR gamma transcriptional activity; Drosophila S2 Gal4-VP16 UAS-luciferase, luminescence, 20 h; Potency, µM (highest dose often 53.6 µM), without a hit: top-dose activity, negative = inhibition, most hits filed as inhibitors; 310,000 compounds, 3.5% hits; AID 2546, 2010;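 further: Gal4-VP16 expression switched on by copper sulfate through the metallothionein promoter; potency means the concentration at half of the fitted maximal effect; on the % scale 0 is the no-effect control and ±100 the full control effect; nearly all actives have a fitted effect of over 50% in size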
Six1-Eya2 blk – qHTS Assay for Inhibitors of the Six1/Eya2 Interaction | AlphaScreen GST-Six1/His-Eya2 binding, biochemical; hits give low values | activity change, % (test concentration not listed) | AID 651725, 2012 | 360,000 compounds, 0.56% hits; in the data active means activity change below about -65%; inconclusive means mostly about -30% to -63%; further: on the % scale 0 is the no-effect control and ±100 the full control effect
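Homogeneous AlphaScreen proximity assay pairing GST-Six1 with His-tagged Eya2 (added as 5X mix: 250 nM and 500 nM) in 50 mM Tris pH 8.0, 300 mM NaCl, 1 mM TCEP. Glutathione donor and nickel acceptor beads; 1 h, 37 °C, dark.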
CtBP-E1A blk – qHTS Assay for Inhibitors of the CtBP/E1A Interaction | CtBP / adenovirus E1A interaction (AlphaScreen) | AlphaScreen GST-E1A/His-CtBP binding, 1536-well; hits give low values | activity change, % (test concentration not listed) | 340,000 compounds, 0.49% hits; in the data active means activity change below about -65%; inconclusive means mostly about -30% to -63%; further: on the % scale 0 is the no-effect control and ±100 the full control effect
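AlphaScreen with 125 nM GST-E1A and 125 nM His-CtBP (5X stocks) in Tris pH 8.0, 300 mM NaCl, BSA, Tween 20, TCEP. Compounds preincubated 2 h at 37 deg C, then glutathione donor/nickel acceptor beads added for 1 h at 37 deg C in dark.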
p53 reactivation – qHTS assay for re-activators of p53 using a Luc reporter. H1299 p53-A138V BP100-luciferase reporter, luminescence, 24 h. Potency, µM (titrated, usually from 92.2 µM), inactives show at the highest dose activity change, positive = activation, most hits filed as activators. 320,000 compounds, 0.063% hits; further: potency means the concentration at half of the fitted maximal effect; % of control where 0% means no effect; nearly all actives have a fitted effect of over 45% in size
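H1299 (p53-null), stable ts p53-A138V + BP100-Luc; 1000 cells/well, Opti-MEM/10% FBS; cpd 4 pt, 1:5; 24 h, 37 deg C, 5% CO2; detection reagent 10 min RT; luminescence.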
RORgamma inh – qHTS for inhibitors of ROR gamma transcriptional activity. Nuclear receptor ROR-gamma (Mus musculus), P51450. Drosophila S2 Gal4-RORgamma UAS-luciferase reporter, 20 h. Potency, µM (highest dose often 53.6 µM), for the others: at the highest dose activity change, negative = inhibition, most hits filed as inhibitors. 310,000 compounds, 5.4% hits. AID 2551, 2010; further: potency means the concentration at half of the fitted maximal effect; on the % scale 0 is the no-effect control and ±100 the full control effect; nearly all actives have a fitted effect of over 60% in size
Target sequence (P51450 whole entry, looked up, the tested form may be a part): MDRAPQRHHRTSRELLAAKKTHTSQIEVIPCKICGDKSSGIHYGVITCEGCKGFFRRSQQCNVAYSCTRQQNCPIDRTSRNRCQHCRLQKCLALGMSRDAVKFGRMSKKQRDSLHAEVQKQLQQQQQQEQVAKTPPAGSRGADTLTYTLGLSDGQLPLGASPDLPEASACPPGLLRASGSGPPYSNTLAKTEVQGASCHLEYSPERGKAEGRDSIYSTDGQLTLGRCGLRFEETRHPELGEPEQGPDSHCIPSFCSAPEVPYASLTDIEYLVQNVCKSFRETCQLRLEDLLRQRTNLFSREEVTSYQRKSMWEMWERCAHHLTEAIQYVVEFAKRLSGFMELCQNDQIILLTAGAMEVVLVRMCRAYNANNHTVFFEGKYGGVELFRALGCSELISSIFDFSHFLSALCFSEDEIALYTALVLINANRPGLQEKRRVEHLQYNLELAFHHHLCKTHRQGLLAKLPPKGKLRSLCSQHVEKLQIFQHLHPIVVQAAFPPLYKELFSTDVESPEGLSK
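ROR gamma transcriptional activity was tracked as Gal4-UAS luciferase output in stably transfected Drosophila Schneider cells, with compound added 1 hr before 700 uM copper sulfate induction and a 20 hr ambient-temperature incubation.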
Numbers without * were called inactive; ? = inconclusive; . = no result given; [ ] = remark or other dose. Sampled rows, rich in hits. Any-hit rate of the full collection: about 5.4%. Unless noted, the call rests on the fitted dose curve; in most records, active means well fitted curve in the direction sought with a large enough effect; inconclusive means small, poorly fitted or top-dose-only effect, or another doubt; inactive means no such curve, though single readings can be large; an effect the other way counts as inactive or inconclusive.

SMILES	Gal4-VP16 FLuc	Six1-Eya2 blk	CtBP-E1A blk	p53 reactivation	RORgamma inh
COc1ccc(-n2c(=S)[nH]c3cc(C(=O)N(C)Cc4ccccc4)ccc3c2=O)cc1	?	2.4	0.0	-2.8%	7.94µM*
Cc1cc(N/N=C/c2ccc([N+](=O)[O-])o2)nc2ccccc12	?	-13.7	0.0	14.2%	11.2µM*
COc1cc(N2C(=O)C=CC2=O)c(OC)cc1Cl	4.47µM*	-13.8	-19.2	-15.3%	5.62µM*
COCCN(C(=S)Nc1ccc(C)cc1)C(C)c1ccco1 (configuration not stated)	-14.4%	-1.7	1.8	6.2%	?
O=C(O)Cc1sc(Nc2cccc3ccccc23)nc1-c1ccc(Cl)cc1	12.8%	-1.9	-10.0	4.2%	14.6%
CCNC(=S)NCc1ccc(F)cc1	-5.3%	3.2	-2.5	-9.2%	-23.1%
COc1ccc(C2NC(=S)NC3=C2CCc2cc(OC)ccc23)cc1 (configuration not stated)	?	-10.8	-11.9	-7.5%	0.562µM*
COc1ccc(-c2cc3nc4n(c(=O)c3s2)CCC4)cc1	1.58µM*	-1.9	-1.7	17.6%	?
Cc1ccc(N=Nc2c(O)n(CN3CCOCC3)c3ccccc23)cc1	-7.8%	3.0	-2.5	3.4%	22.7%
Cc1c(C(=O)NCc2cccc([N+](=O)[O-])c2)sc(=O)n1Cc1ccccc1F	.	-7.9	-6.8	.	.
Cc1ccc(C(=O)N/N=C/c2ccoc2)cc1C	?	-1.9	-25.4	-2.7%	12.6µM*
COc1cccc(C(=O)CSc2nccn2C)c1	?	-3.1	-1.4	8.9%	10µM*
Cn1cnc([N+](=O)[O-])c1S(=O)(=O)c1cccc(Cl)c1	5.01µM*	2.0	0.5	-21.1%	2.82µM*
CCC(=O)Nc1cc2nn(-c3ccc(C)cc3)nc2cc1C	-20.6%	2.1	9.7	12.0%	-28.3%
COc1ccc(/C=C2/SC(=S)NC2=O)cc1OCc1ccccc1	17.8µM*	-18.0	-1.1	-46.6%	?
CCC(C)(C)C1CCC(=NNC(=S)Nc2ccccc2)CC1 (configuration not stated)	?	-6.4	-1.8	27.3%	11.2µM*
FC(F)(F)c1ccc(C2[C@H]3CN(CC4CCCCC4)[C@H](c4ccccc4)C34CC2(c2ccccc2)C4)cc1 (some centres not stated)	8.2%	.	.	.	-2.4%
Cc1ccc(NC(=O)c2cnn(-c3ccccc3)c2C)cc1C	?	15.6	-15.5	0.3%	5.01µM*
CC(C)(C)c1cc[n+](/C(C(=S)Nc2ccccc2F)=C(/[O-])c2ccc3c(c2)OCCO3)cc1	-9.9%	1.6	5.6	26.5%	10µM*
COc1ccc(NC(=S)Nc2cccc(Cl)c2)cc1OC	7.5%	-9.0	0.6	-5.3%	?
Cc1cc(N(C)N)nc(NC(=O)NS(=O)(=O)c2ccccc2Cl)n1	-0.5%	-74.1*	-94.0*	4.9%	-41.8%
COC(=O)/C=C1/S/C(=N/NC(=O)c2ccc(OC)cc2)NC1=O	?	-1.0	-3.4	-5.7%	14.1µM*
CCC(=O)NC(=S)Nc1cccc(NC(=O)c2ccccc2Cl)c1	-24.7%	-0.2	-8.4	-2.0%	11.2µM*
COc1ccccc1CNC(=O)C(=O)NCC1OCCN1C(=O)c1cccs1 (configuration not stated)	-7.4%	11.3	12.1	-7.7%	9.5%
CN(C)c1ccc(NC(=S)N2CCN(c3ncc(C(F)(F)F)cc3Cl)CC2)cc1	?	-10.1	-8.2	3.9%	10µM*
SMILES	Gal4-VP16 FLuc	Six1-Eya2 blk	CtBP-E1A blk	p53 reactivation	RORgamma inh
O=C(CCC(=O)NNC(=O)c1ccccc1[N+](=O)[O-])NCc1ccccc1	0.1%	8.7	.	?	-9.0%
Cc1ccc([C@H]2N[C@]3(CCCN(Cc4ccc(Br)cc4)C3=O)[C@H]3C(=O)N(Cc4ccccc4)C(=O)[C@@H]23)cc1	.	16.6	-4.8	.	.
CN(Cc1cccs1)c1ncnc2sccc12	1.26µM*	1.5	8.3	-10.6%	-13.6%
CCOC(=O)c1[nH]c2ccc(Cl)cc2c1NC(=O)/C=C/c1ccc2c(c1)OCO2	4.47µM*	3.0	18.7	7.4%	?
Cc1ccc(S(=O)(=O)NCc2ccco2)cc1C	14.3%	-1.8	9.0	3.4%	25.1%
O=C(Nc1ccccc1)N1CCCC2(CCN(C(=O)c3cc(C(F)(F)F)cc(C(F)(F)F)c3)CC2)C1	-1.7%	.	.	.	-7.3%
Fc1ccc(NC(=S)Nc2cccnc2)cc1Cl	-9.5%	0.1	.	7.7%	-2.0%
Nc1ccc(-c2nc3ccc(N)cc3o2)cc1	11.2µM*	-2.3	-2.8	-2.3%	?
CCNC(=S)NNC(=O)CCn1c2ccccc2c2ccccc21	?	-2.7	3.5	-4.8%	?
CC(=O)NS(=O)(=O)c1ccc(NC(=O)c2cc(-c3ccc(C)cc3)nc3ccccc23)cc1	-2.9%	-3.0	11.0	-5.3%	?
CCOC(=O)c1[nH]nc(-c2cc(CC)c(O)cc2O)c1-c1cscn1	12.6µM*	-5.5	-5.1	-20.8%	?
COc1ccccc1/C=C/C(=O)NC(=S)NCC1CCCO1 (configuration not stated)	?	3.7	-5.9	-2.0%	2.82µM*
COC(=O)C1=C(C)N(c2ccc(Cl)c(Cl)c2)C(=O)C1	12.6µM*	-3.2	0.0	-27.4%	4.47µM*
CC(C)CCC1=NN(C(=O)c2ccco2)C(O)(C(F)(F)F)C1 (configuration not stated)	0.1%	1.2	2.5	2.8%	23.1%
Cc1cc2c(c(=O)o1)C(c1cccs1)C(C#N)=C(N)O2 (configuration not stated)	?	0.5	2.6	15.7%	14.1µM*
N#Cc1ccc(/C=N/NC(=S)Nc2ccc(S(=O)(=O)N3CCOCC3)cc2)cc1	?	-2.2	-0.9	-6.6%	1.78µM*
CC1CN(C(=S)Nc2ccc(Br)cc2)CC(C)O1 (configuration not stated)	?	-1.3	7.6	-7.6%	?
N=c1oc2cc(O)ccc2cc1C(=O)Nc1ccc(Br)cc1	1.78µM*	18.5	18.7	.	1.78µM*
O=C(O)c1ccccc1C(=O)Nc1ccc(S(=O)(=O)NC2CCCCC2)cc1	-10.2%	5.8	1.4	4.0%	30.9%
CC(CN1CCOCC1)OC(=O)c1cccs1 (configuration not stated)	-22.3%	13.0	-4.8	2.4%	-2.2%
O=C(Nc1cc(Cl)ccc1-n1cncn1)c1cc(F)c(F)c(F)c1F	.	-0.9	6.0	-7.3%	.
COc1cccc(CNC(=O)c2ccc(CS(=O)Cc3ccccc3Cl)o2)c1 (configuration not stated)	.	1.0	-2.8	.	.
CCN(CC)C1CC(=O)N(c2cccc(C)c2)C1=O (configuration not stated)	7.08µM*	.	.	14.7%	-142.5%
Cc1ccc(NC(=O)CNC(=O)C2CCCCC2)nc1	.	-1.7	7.0	0.8%	.
O=[N+]([O-])c1cc(-c2nnc(C34CC5CC(CC(C5)C3)C4)o2)cc([N+](=O)[O-])c1	-1.3%	-8.9	-22.8	-0.8%	-2.6%
Cc1ccc(-c2cc(C(=O)O)c3cc(Br)ccc3n2)o1	2.8%	?	-8.5	9.6%	-2.9%
